Compound activity deposited in PubChem by The Scripps Research Institute Molecular Screening Center.
FBW7 act – activators of human E3 ligase FBW7; actives 0.13% (n = 650,000); AlphaScreen FBW7–phospho-cyclin E peptide binding, activator screen; Q969H0; normalized activity (activation), % at 26.1 µM; in the data active = normalized activity above about 1.9%;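 also: purified mutant Fbw7 with reduced substrate affinity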
Target sequence (Q969H0 whole entry, looked up): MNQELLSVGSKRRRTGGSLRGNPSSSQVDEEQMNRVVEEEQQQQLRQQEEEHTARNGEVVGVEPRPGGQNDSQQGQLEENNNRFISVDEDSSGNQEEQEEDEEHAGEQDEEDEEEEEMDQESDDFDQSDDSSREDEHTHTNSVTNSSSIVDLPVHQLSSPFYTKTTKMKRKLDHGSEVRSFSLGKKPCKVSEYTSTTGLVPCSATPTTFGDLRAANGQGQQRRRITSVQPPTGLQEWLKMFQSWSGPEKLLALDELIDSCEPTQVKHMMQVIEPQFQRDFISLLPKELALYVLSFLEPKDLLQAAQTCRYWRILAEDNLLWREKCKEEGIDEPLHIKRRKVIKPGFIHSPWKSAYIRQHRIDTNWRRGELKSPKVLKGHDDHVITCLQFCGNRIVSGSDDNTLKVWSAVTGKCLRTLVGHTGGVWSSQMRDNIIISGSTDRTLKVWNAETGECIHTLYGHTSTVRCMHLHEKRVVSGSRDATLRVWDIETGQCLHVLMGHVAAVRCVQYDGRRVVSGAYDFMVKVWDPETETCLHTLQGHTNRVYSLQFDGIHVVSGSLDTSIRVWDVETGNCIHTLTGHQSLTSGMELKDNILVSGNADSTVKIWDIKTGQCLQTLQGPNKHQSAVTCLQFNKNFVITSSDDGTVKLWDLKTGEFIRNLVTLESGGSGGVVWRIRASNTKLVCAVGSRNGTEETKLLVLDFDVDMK
TEAD-YAP block – TEAD-YAP interaction inhibition; HEK-TIYL cells, TEAD-Gal4/YAP UAS-luciferase luminescence; inhibition, % at 9.12 µM; actives 1.4% (n = 640,000); in the data active = inhibition above about 32%;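 also: 0% = median of test compound wells and 100% = reference inhibitor wells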
MITF inh – inhibitors of human MITF; O75030; AlphaScreen MITF homodimerization, bead proximity signal; inhibition, % at 2.6 µM; actives 0.91% (n = 650,000); AID 1259374; in the data active = inhibition above about 50%;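 also: 0% = vehicle wells with protein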
GPR151 activ – activators of human GPR151; actives 1% (n = 650,000); AID 1508602; PathHunter beta-arrestin GPR151 cells, luminescence; activation, % at 11.2 µM; in the data active = activation above about 4.9%;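 also: 0% = median of compound wells and 100% = cells with positive control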
Active calls of the source: *; ! = a repeat was not active. This is a sample that favours compounds with a hit; in the whole collection about 3.5% have one here.

For COc1ccc(CCNC(=O)c2nnn(-c3ccc4c(c3)OCCO4)c2N)cc1OC the results were FBW7 act 0, TEAD-YAP block 65*, MITF inh 5 and GPR151 activ 1.
Screening OCC1CCCN1c1nc(NC2CC2)c2ncn(-c3ccsc3)c2n1 (stereo not drawn) returned FBW7 act 0, TEAD-YAP block 1, MITF inh 4 and GPR151 activ 2.
Cc1c(Cl)cccc1N1C(N)=C(C#N)C(c2ccc(C(C)(C)C)s2)C2=C1CCCC2=O (stereo not drawn) was read as FBW7 act 0, TEAD-YAP block 7, MITF inh 3 and GPR151 activ 0.
For CCC(C)C(=O)Nc1ccc(-c2nc3ccccc3o2)cc1 (stereo not drawn) the results were FBW7 act 0, TEAD-YAP block 38*, MITF inh -7 and GPR151 activ -3.
Screening COC(=O)CSC1=C(C#N)C(c2ccc(C)s2)CC(=O)N1 (stereo not drawn) returned FBW7 act 0, TEAD-YAP block 7, MITF inh 10 and GPR151 activ -1.
`Cc1noc(C)c1-c1nc2ncnc(Nc3ccc(N4CCOCC4)cc3)c2[nH]1` gave FBW7 act 0, TEAD-YAP block 33*, MITF inh 13 and GPR151 activ -1.
`O=C(Nc1ccc(S(=O)(=O)NCc2cccnc2)cc1)c1ccco1` gave FBW7 act 2.1*, TEAD-YAP block 14, MITF inh 6 and GPR151 activ 0.
`CCN(CC)c1ccc(C2NC(=O)NC(C)=C2C(=O)OCc2ccc3c(c2)OCO3)cc1` (stereo not drawn) gave FBW7 act 0, TEAD-YAP block 17, MITF inh 9 and GPR151 activ -1.
Cc1cc(C)n2c(SC(C)C(=O)Nc3ccc(N4CCOCC4)cc3)nnc2n1 (stereo not drawn) was read as FBW7 act 0, TEAD-YAP block 3, MITF inh -2 and GPR151 activ 0.
Cc1ccccc1Nc1nc(Cl)nc(Nc2ccccc2C)n1 was read as FBW7 act 0, TEAD-YAP block 45*, MITF inh 5 and GPR151 activ 1.
For Cc1ncc(CO)c(/C=N/NC(=O)c2ccc(C(C)(C)C)cc2)c1O the results were FBW7 act 0, TEAD-YAP block 83*, MITF inh 15 and GPR151 activ 0.
Nc1ccc(/C=C/c2nc3ccccc3o2)cc1 was read as FBW7 act 0, TEAD-YAP block 45*, MITF inh 12 and GPR151 activ -4.
For COc1ccc(CNS(=O)(=O)c2cc(C(=O)Nc3ccc(Oc4ccccc4)cc3)ccc2F)cc1 the results were FBW7 act 0, TEAD-YAP block 6, MITF inh 33 and GPR151 activ 1.
CCN1C(=O)/C(=C\c2cc(C)n(-c3ccc(OC)cc3)c2C)C(C(=O)OC)=C1C was read as FBW7 act 0, TEAD-YAP block -6, MITF inh 76* and GPR151 activ -2.
`O=C(Nc1nonc1-c1nc2ccccc2n1Cc1c(F)cccc1Cl)c1ccccc1Cl` gave FBW7 act 0, TEAD-YAP block 65*, MITF inh -8 and GPR151 activ 1.
`COc1ccc(/C=C/C(=O)Nc2sc3c(c2C(N)=O)CCCCC3)cc1` gave FBW7 act 0, TEAD-YAP block 4, MITF inh 13 and GPR151 activ 0.
`Cc1ccc(-c2ncnn2-c2sc3c(c2C#N)CCCCC3)cc1` gave FBW7 act -1, TEAD-YAP block 2, MITF inh 5 and GPR151 activ -1.
`CC(C)CNC(=O)C(=O)NCC(c1ccco1)S(=O)(=O)c1ccc(Cl)cc1` (stereo not drawn) gave FBW7 act 0, TEAD-YAP block 10, MITF inh 0 and GPR151 activ 1.
Nc1ccc(-c2nc3ccc(C(=O)O)cc3[nH]2)cc1 was read as FBW7 act 0, TEAD-YAP block 36*, MITF inh -6 and GPR151 activ -8.
O=C(Nc1ccon1)c1sc2cc(F)ccc2c1Cl was read as FBW7 act 1, TEAD-YAP block -41, MITF inh 10 and GPR151 activ -2.
`Cc1ccc(Nc2nc(-c3cccs3)cs2)nc1` gave FBW7 act 0, TEAD-YAP block 56*, MITF inh 4 and GPR151 activ -3.
Screening COC(=O)c1ccc(C(=O)Nc2nc3ccc(NC(C)=O)cc3s2)cc1 returned FBW7 act 0, TEAD-YAP block -9, MITF inh 9 and GPR151 activ -1.
`CC(=O)Nc1ccc(Nc2nc(Nc3ccccc3)nc3c2ncn3-c2ccsc2)cc1` gave FBW7 act 0, TEAD-YAP block 36*, MITF inh 11 and GPR151 activ 0.
Screening CCOc1cc(/C=C(/C#N)C(=O)Nc2ccc(O)cc2)cc(Br)c1O returned FBW7 act 0, TEAD-YAP block 56*, MITF inh -9 and GPR151 activ -1.
For CCCC(=O)N(c1ccc(N(C(=O)CCC)S(=O)(=O)c2ccc3ccccc3c2)cc1)S(=O)(=O)c1ccc2ccccc2c1 the results were FBW7 act 0, TEAD-YAP block 7, MITF inh 3 and GPR151 activ 2.
Screening CC(=Nc1ccc(Br)cc1)C1=C(O)CC(C)(C)CC1=O returned FBW7 act 0, TEAD-YAP block 2, MITF inh 9 and GPR151 activ 0.
`COc1ccc(N2C(=O)CN(C(=O)Cn3cnc4ccccc43)CC2(C)C)cc1` gave FBW7 act 0, TEAD-YAP block -2, MITF inh 2 and GPR151 activ 4.
`COc1ccccc1NC1=C/C(=N/S(=O)(=O)c2cccs2)c2ccccc2C1=O` gave FBW7 act -1, TEAD-YAP block -12, MITF inh 54* and GPR151 activ 0.
`CCOC(=O)N1CCN(c2c(NCCN(C)C)c(=O)c2=O)CC1` gave FBW7 act 0, TEAD-YAP block 10, MITF inh 1 and GPR151 activ -1.
`O=C(c1ccccc1)c1cc2cc(-c3ccncc3)ccc2[nH]1` gave FBW7 act 0, TEAD-YAP block -19, MITF inh 2 and GPR151 activ 2.
Screening COc1ccccc1OCC(=O)Nc1ccc(-c2nc3ccccc3c(=O)o2)cc1 returned FBW7 act 0, TEAD-YAP block 7, MITF inh 4 and GPR151 activ -1.
For O=C(CN1CCC(O)(c2cccnc2)CC1)Nc1ccc(Cl)cc1 the results were FBW7 act 0, TEAD-YAP block 1, MITF inh 1 and GPR151 activ 0.
For Cc1cc([N+](=O)[O-])nn1CC(=O)Nc1cccc(F)c1C#N the results were FBW7 act 0, TEAD-YAP block 36*, MITF inh 6 and GPR151 activ 0.
